Compound activity as filed in PubChem BioAssay.
Compounds with a hit are over-represented: about 4.1% of the library has one in this group of screens.
MEKK3 PB1 HTS – raises or lowers MEK5 binding to the human MEKK3 PB1 domain | bead-based flow cytometry, Alexa488-MEK5 binding to MEKK3; actives lie on both sides; 0 = blocked by unlabeled MEK5, 100 = vehicle | binding response (% of control), % at 10 µM | 290,000 tested, 1.4% active;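 active = binding response more than 3 SD above or below the average of its plate-row segment, actives on both sides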;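 also: Alexa488 bead fluorescence after subtracting the streptavidin-only scavenger bead signal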
CHT PAM – human CHT allosteric activation; CHT-expressing cells, membrane potential dye, choline EC20; active compounds read high; LV-AA mutant CHT in HEK293 cells; B-score at 10 µM; 310,000 tested, 0.49% active; AID 488977;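 active = initial fluorescence not abnormally high and integrated response B-score, plate-corrected, over 3 SD above library mean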
Target sequence (Q9GZV3 whole entry, looked up): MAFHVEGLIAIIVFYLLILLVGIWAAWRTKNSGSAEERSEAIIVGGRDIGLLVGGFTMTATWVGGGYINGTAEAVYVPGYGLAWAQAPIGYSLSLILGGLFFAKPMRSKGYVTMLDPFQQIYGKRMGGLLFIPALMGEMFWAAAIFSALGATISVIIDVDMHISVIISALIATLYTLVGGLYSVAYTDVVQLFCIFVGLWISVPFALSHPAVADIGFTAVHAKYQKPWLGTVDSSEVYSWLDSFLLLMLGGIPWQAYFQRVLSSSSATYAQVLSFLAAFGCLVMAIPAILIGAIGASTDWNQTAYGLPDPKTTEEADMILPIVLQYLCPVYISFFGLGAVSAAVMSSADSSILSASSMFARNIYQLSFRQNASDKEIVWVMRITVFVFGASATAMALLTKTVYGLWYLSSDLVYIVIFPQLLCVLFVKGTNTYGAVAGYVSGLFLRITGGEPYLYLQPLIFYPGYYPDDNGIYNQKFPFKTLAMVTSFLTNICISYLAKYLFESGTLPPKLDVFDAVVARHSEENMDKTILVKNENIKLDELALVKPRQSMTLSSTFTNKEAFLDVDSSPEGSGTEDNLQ
CHT block – inhibits the human high affinity choline transporter; Q9GZV3; CHT-expressing cells, membrane potential dye, choline response; active compounds read low; B-score at 10 µM; 310,000 tested, 0.86% active; AID 488975;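 active = B-score over 3 SD under the library average, and starting fluorescence ratio not unusually high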;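 also: choline stimulus applied at its EC90 after an EC20 pre-addition; B-score computed on integrated fluorescence ratio after choline addition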
Mot1-301 SUMO – SUMOylation pathway inhibition by Mot1-301 growth rescue | S. cerevisiae Mot1-301 growth rescue, ATP luminescence, 38.5C; percent above DMSO median, 100 means doubled | 320,000 tested, 1% active | AID 2716 | growth rescue, % at 18.8 µM;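 active = every valid replicate shows activation above 250% relative to neutral control wells; inactive = the rest, any valid replicate at or below 250%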;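 also: OY570 slx delta 5 strain wells were the positive control but not used for scaling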
MEKK2 mut-MEK5 – signal of MEK5 binding to mutant human MEKK2 PB1 domain; percent response, % at 10 µM; 290,000 tested, 0.35% active; bead flow cytometry, Alexa488-MEK5 binding to MEKK2 mutant; in the data active = percent response above about 24%, passing the limit was not always enough
MEKK2wt PB1 HTS – raises or lowers MEK5 binding to wildtype human MEKK2 PB1 domain; Q9Y2U5; bead flow cytometry, Alexa488-MEK5 binding to MEKK2 WT; actives lie on both sides; binding response (% of control), % at 10 µM; 290,000 tested, 1.1% active; in the data active = binding response below about 67% or above about 130%
MEKK2wt confirm – raises or lowers MEK5 binding to wildtype human MEKK2, retest; shares compounds with MEKK3 PB1 HTS; bead flow cytometry, Alexa488-MEK5 binding to MEKK2 WT; actives lie on both sides; binding response (% of control), % at 10 µM; 5,900 tested, 2.4% active; in the data active = binding response below about 16% or above about 210%; inactive = in between
MEKK2mut-MEK5 – signal of MEK5 binding to mutant human MEKK2, retest; shares compounds with MEKK3 PB1 HTS; bead flow cytometry, Alexa488-MEK5 binding to MEKK2 mutant; percent response, % at 10 µM; 5,900 tested, 2% active; in the data active = percent response mostly above about 71%, no sharp cut-off; inactive = mostly below about 38%;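 also: higher means compound restores mutant binding toward wildtype level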
MEKK3 confirm – confirmation of inhibitors of MEK5 binding to human MEKK3; 5,900 tested, 1.8% active; shares compounds with MEKK3 PB1 HTS; AID 1894; binding response (% of control), % at 10 µM; bead flow cytometry, Alexa488-MEK5 binding to MEKK3; active compounds read low;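 active = binding response below 72% of control, or above a set upper limit, though filed actives all read lower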;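 also: 100% = DMSO only wells and 0% = binding blocked by excess unlabeled MEK5; lower values mean stronger disruption of MEK5 binding to MEKK3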
Starred values were filed as active, the others as inactive; i = inactive; x = not tested or not shown; [ ] = dose if it differs, or a comment.

SMILES	MEKK3 PB1 HTS	CHT PAM	CHT block	Mot1-301 SUMO	MEKK2 mut-MEK5	MEKK2wt PB1 HTS	MEKK2wt confirm	MEKK2mut-MEK5	MEKK3 confirm
COc1ccc(C(O)(C2CCCCC2)C(CN2CCOCC2)c2ccccc2)cc1 (centres undefined)	99	i	i	143	3	102	x	x	x
Cc1ccc(N(C(=O)c2csnn2)C(C(=O)NC2CCCCC2)c2cccnc2)c(C)c1 (centres undefined)	99	i	i	-2	1	97	x	x	x
O=[N+]([O-])c1ccc(/C=C/C2=NN(c3ccccc3)C(c3ccco3)C2)o1 (centres undefined)	15*[inhibitor]	x	x	x	44	x	29	-52	20*
O=C(Cn1cnc2ccccc21)N/N=C/c1ccccc1[N+](=O)[O-]	138*	i	i	-10	0	105	99	0	97
CN1CCN(C2Cc3ccccc3Sc3ccc(Cl)cc32)CC1 (centres undefined)	x	i	i	-8	x	x	x	x	x
Cc1ccc(C(C(=O)NC2CCCC2)N(Cc2cccs2)C(=O)CNC(=O)c2cccs2)o1 (centres undefined)	92	i	i	-3	4	103	x	x	x
COc1nnc(-c2ccc(N3CCCCC3)c(NC(=O)C3CCCCC3)c2)c2ccccc12	x	i	i	-14	x	x	x	x	x
Cc1ccccc1OCCNc1cc(N2CCNCC2)ccc1[N+](=O)[O-]	110	i	i	-7	35	162*	167	34	104
Cc1c(NC(=O)C(Sc2ccccc2)c2ccccc2)cccc1[N+](=O)[O-] (centres undefined)	x	i	i	3	x	x	x	x	x
CC(=O)c1ccc(-c2ccccc2OC(F)(F)F)o1	49*[inhibitor]	i	i	69	-22	61	100	-9	98
COc1cc(S(=O)(=O)n2nc(C)cc2C)c(OC)cc1Cl	2.0*[inhibitor]	i	i	73	-27	-2.0*[inhibitor]	102	0	99
CC(C)CC(=O)N=C1SC2CS(=O)(=O)CC2N1Cc1ccccc1 (centres undefined)	195*	i	i	x	1	114	97	-8	98
O=C(COC(=O)/C=C/c1ccc(OC(F)F)cc1)Nc1ccc2[nH]c(=O)[nH]c2c1	x	x	x	-6	x	x	x	x	x
CC(C)(C)c1ccc(S(=O)(=O)N2C=CC(C(F)(F)F)=NCC2)cc1	97	i	i	110	3	100	x	x	x
Cc1ccc2nc(N(CCCN(C)C)C(=O)c3ccco3)sc2c1	231*	i	i	-4	33	121	109	12	107
COc1ccc(-c2cn3cccnc3n2)cc1NC(=O)c1cccs1	90	i	i	-2	6	95	x	x	x
O=C(Nc1ccccc1Cl)c1cc2ccccc2o/c1=N\O	93	i	i	4	-2	99	x	x	x
N#Cc1ccc(Cn2c(=O)c(C#N)c3n(c2=O)CCC3)cc1	0.0*[inhibitor]	i	i	-19	-21	0.0*[inhibitor]	106	6	104
Cc1cccc(C)c1NC(=O)CCn1cnc2ccccc2c1=O	1.0*[inhibitor]	i	i	7	-22	-2.0*[inhibitor]	101	3	97
CCC(C)NC(=O)/C=C1\Sc2ccccc2NC1=O (centres undefined)	135*	i	i	x	2	109	102	-3	100
CO/N=C1\CCCc2c(C(=O)NN)sc(SC)c21	91	i	i	-12	-5	88	x	x	x
COc1ccc(CCNC(=O)CSc2ccc3ccccc3c2)cc1OC	113	i	i	-3	4	111	x	x	x
O=C1C(Nc2ccccc2)=C(NS(=O)(=O)c2ccccc2)C(=O)c2ccccc21	139*	i	i	-10	0	106	96	-7	92
COCCNC(=O)c1ccc(N2CC3CC(C2)c2cccc(=O)n2C3)c(NC(=O)c2ccc(Br)o2)c1 (centres undefined)	101	i	i	4	2	97	x	x	x
O=C(CN(Cc1ccccc1Cl)C(=O)c1csnn1)NC1CCCC1	99	i	i	368	-3	100	x	x	x
SMILES	MEKK3 PB1 HTS	CHT PAM	CHT block	Mot1-301 SUMO	MEKK2 mut-MEK5	MEKK2wt PB1 HTS	MEKK2wt confirm	MEKK2mut-MEK5	MEKK3 confirm
COc1ccc(-n2c(-c3ccccc3)nnc2-c2ccc(Cl)cc2)cc1	106	i	i	130	5	109	x	x	x
O=C(NCCc1ccccc1F)C1CCC(=O)N(Cc2ccc(Cl)cc2)C1 (centres undefined)	94	i	i	x	-2	93	x	x	x
CCN(CC)CCNc1nc(SC)nc2sc3c(c12)CCN(C)C3	107	i	i	-11	16	117	x	x	x
Cc1ccc2nc(SCC(=O)Nc3nnc(SCC(N)=O)s3)[nH]c2c1	86	i	i	2	-5	94	x	x	x
CC1CCCN(Cc2c(O)ccc3c(=O)c(-c4nc5ccccc5s4)c(N)oc23)C1 (centres undefined)	111	i	i	9	25	161*	155	30	104
Cc1ccc(N/C(CSC(N)=O)=N\S(=O)(=O)c2ccc(C)cc2)cc1	128*	i	i	-10	6	121	98	-5	100
CCCCCCCN(C(=O)CCl)c1cccc(C)c1	127	i	i	24	-1	103	x	x	x
Cc1c(C(=O)NCc2ccccc2CN2CCCC2)oc2ccc(F)cc12	x	x	x	5	x	x	x	x	x
CNC(=S)N/N=C(\C)c1ccccc1	132*	i	i	-17	28	128	109	2	103
Cc1ccc(OCc2ccc(C(=O)O)o2)c([N+](=O)[O-])c1	89	i	i	-7	-1	97	x	x	x
COc1ccc(Cn2c(-c3ccco3)nc3c(c(=O)c4ccccc4n3C)c2=O)cc1	136*	i	i	-8	28	108	101	6	106
COc1cc(OC)cc(C(=O)NCC(=O)OCC(=O)/C=C2/N(C)c3ccccc3C2(C)C)c1	101	i	i	77	-6	94	x	x	x
